This note sets out measurements from ChEMBL document CHEMBL3988442, “University of Dundee, Small-Polar-MMV Screening Library” (2021).

Screen size: about 66,000 compounds; about 960 (1.5%) showed an effect of 50% or more. The sample as a whole holds a higher share of strong results than the screen did.

This assay relates to Trypanosoma brucei. The assay can be described thus: Trypanosoma brucei 72 hour study. On the set-up: scale not given: in the data most compounds retested in dose-response had high values. In kind it is functional, organism-based.

For `CCC(=O)N1CCN(c2ccc(C(=O)OC)cc2)CC1C` (stereo unspecified), the “Percent Effect” value (30 µM, 30.03 µM) is on record as 6.915%.

Consider `COC(=O)c1ccc(N2CCN(C(=O)C3CC3)C(C)C2)cc1` (stereo unspecified), for which, under “30 µM, 30.03 µM”, the “Percent Effect” value was -2.442%.

As for `COC(=O)c1ccc(N2CCN(C(=O)c3cc(C)no3)C(C)C2)cc1` (stereo unspecified), where the note is “30.3 µM, […]”, the “Percent Effect” value worked out at 29.28%.

For the molecule `COC(=O)c1ccc(N2CCN(C(=O)c3ccncc3)C(C)C2)cc1` (stereo unspecified), for the setting “30 µM, 30.03 µM”, the “Percent Effect” value is 41.83%.

In the case of `Cl.Nc1nc(Nc2ccccc2)cc(N2CCNCC2)n1`, the “Percent Effect” value is reported as -11.41% (30.3 µM, […]) and -70.99% (10 mM, 10 mM as filed; unlikely as a test dose).

As to `O=C(c1cccs1)N1CCN(CC2CC2)c2ncccc2C1`, the “Percent Effect” value (30 µM, 30.03 µM) is -33.24%.

On to `Cn1cccc1C(=O)N1CCN(CC2CC2)c2ncccc2C1`, for which, under “30 µM, 30.03 µM”, the “Percent Effect” value was found to be 57.2%.

Take `CN1CCN(C(=O)c2cccn2C)Cc2cccnc21`: for the setting “30.3 µM, […]”, the “Percent Effect” value is -5.91%.

In the case of `Cc1nc(C(=O)NS(=O)(=O)c2cccc(C#N)c2)cs1`, under “30.3 µM, […]”, the “Percent Effect” value amounted to 2.101%.

As to `COCC1c2c(cnn2CC2CC2)CCN1Cc1ccc(C)o1.O=C(O)C(F)(F)F.O=C(O)C(F)(F)F` (stereo unspecified), for the setting “30.3 µM, […]”, the “Percent Effect” value is reported as -1.349%.

As to `COc1ccccc1CNC(=O)N1CCCC(CO)C1` (stereo unspecified), the “Percent Effect” value (30 µM, 30.03 µM) is -45.66%.

Consider `O=C(NCc1nn(-c2ccccc2)c2c1CCC2)N1CCCC(O)C1` (stereo unspecified), for which, where the note is “10 µM”, the “Percent Effect” value is on record as -55.19%.

`CCOC1CCCN(C(=O)NCCc2ccn(-c3ccccc3)n2)C1` (stereo unspecified): the “Percent Effect” value (30 µM, 30.03 µM) worked out at 99.66%.

Take `CCOC1CCN(C(=O)NCCc2ccn(-c3ccccc3)n2)CC1`: the “Percent Effect” value (10 µM) is given as -34.62%.

Consider `O=C(NCCc1ccn(-c2ccccc2)n1)N1CCCC(O)C1` (stereo unspecified), for which the “Percent Effect” value (10 µM) turned out to be 103.1%.

Take `O=C(NCCc1ccn(-c2ccccc2)n1)N1CCCC(CO)C1` (stereo unspecified): the “Percent Effect” value (10 µM) is listed as 104%.

For `O=C(NCC1CCCN(C(=O)NCCc2ccccc2)C1)c1ccco1` (stereo unspecified), where the note is “30.3 µM, […]”, the “Percent Effect” value is recorded as 15.56%.

For `O=C(NCCC1Cc2ccccc2C1)N1CCCC(O)C1` (stereo unspecified), the “Percent Effect” value (30.3 µM, […]) is reported as -66.43%.

As for `CCOC1CCCN(C(=O)c2nn(-c3ccccc3F)cc2O)C1` (stereo unspecified), the “Percent Effect” value (30.3 µM, […]) is -12.09%.

Take `CSc1ccccc1C(=O)N1C[C@H]2CC[C@@H]1CN(C(=O)N(C)C)C2`: where the note is “30 µM, 30.03 µM”, the “Percent Effect” value is reported as -19.87%.

For the molecule `O=C(O)C(F)(F)F.O=C([C@H]1CC[C@@H]2[C@@H](CCN2C2CCCC2)O1)N1CCOCC1`, the “Percent Effect” value (30.3 µM, […]) is 3.599%.

For the molecule `Cc1ccc(CN2CCC3(CCC3NC(=O)c3ccn(C)c3)CC2)s1.O=C(O)C(F)(F)F` (stereo unspecified), the “Percent Effect” value (30 µM, 30.03 µM) is recorded as -8.436%.

Consider `COc1c(CNCCNC(=O)c2ccccc2)c(C)nn1C.Cl`, for which the “Percent Effect” value (30.3 µM, […]) is -11.06%.

Consider `CCN(C)S(=O)(=O)NCC(O)c1c(Cl)cccc1Cl` (stereo unspecified), for which the “Percent Effect” value (30 µM, 30.03 µM) is on record as -61.52%.

Take `CSc1ncc(C(=O)N2CCN(c3ccccc3C)CC2C)cn1` (stereo unspecified): for the setting “30.3 µM, […]”, the “Percent Effect” value is -20.66%.

Regarding `Cc1ccccc1N1CCN(C(=O)c2cscn2)C(C)C1` (stereo unspecified), under “30.3 µM, […]”, the “Percent Effect” value is -44.71%.

For `Cc1ccccc1N1CCN(C(=O)c2ccc[nH]2)C(C)C1` (stereo unspecified), the “Percent Effect” value (30 µM, 30.03 µM) is 53.58%.

Turning to `CNc1cc(C(=O)NCCC2=CSC3=NCCCN23)ccn1`, where the note is “30.3 µM, […]”, the “Percent Effect” value stood at 4.45%.

Turning to `Cc1cc(C)n(CC2CCCCN2C(=O)c2ccc3c(c2)COC3)n1` (stereo unspecified), the “Percent Effect” value is -3.538% (10 µM) and 12.9% (30.3 µM, […]).

With `O=C(CN1CCC(c2cc(=O)n3c(n2)CCCCC3)C1)N1CCCCC1.O=C(O)CC(O)(CC(=O)O)C(=O)O` (stereo unspecified), the “Percent Effect” value (30.3 µM, […]) was -90.53%.

For `CC1(C)Cc2c(cnn2-c2ccccc2)C(NC2CCSCC2)C1` (stereo unspecified), the “Percent Effect” value (30 µM, 30.03 µM) is 82.22%.

`CCC(Nc1nnnn1-c1ccccc1)C(=O)NC1CCSCC1` (stereo unspecified): the “Percent Effect” value (30 µM, 30.03 µM) was -25.42%.

As for `CC(=O)NC1CC(C)(C)Cc2c1cnn2-c1cccc(F)c1` (stereo unspecified), the “Percent Effect” value (30 µM, 30.03 µM) is recorded as -59.29%.

With `CS(=O)(=O)NC(=O)c1nnn(-c2cccc(F)c2)c1C1CC1`, the “Percent Effect” value (30.3 µM, […]) is -19.55%.

`CC1(C)Cc2c(cnn2-c2cccc(F)c2)C(NC2CCSCC2)C1` (stereo unspecified): the “Percent Effect” value (30 µM, 30.03 µM) is recorded as 99.5%.

On to `Cc1nn(-c2ccccc2)c(C)c1CNC(=O)NC1CC1`, for which the “Percent Effect” value (30 µM, 30.03 µM) is -13.2%.

For `O=C(O)C(F)(F)F.O=C(O)C(F)(F)F.c1ccc(CN2CC[C@@H]3O[C@@H](COCC4CCOCC4)CC[C@@H]32)nc1`, for the setting “30 µM, 30.03 µM”, the “Percent Effect” value is reported as 11.6%.

In the case of `Nc1ccnc(N2C[C@@H]3CC[C@H](C2)N(CC2CCC2)C3=O)n1`, the “Percent Effect” value (30 µM, 30.03 µM) was -6.843%.

For the molecule `COc1ncccc1CN1CC[C@]2(C[C@@H](OCc3ccccn3)CO2)C1.O=C(O)C(F)(F)F.O=C(O)C(F)(F)F.O=C(O)C(F)(F)F`, under “30 µM, 30.03 µM”, the “Percent Effect” value was determined as 2.267%.

As for `CCSc1ccc(C(=O)N2CC[C@](O)(CC)[C@H](O)C2)s1`, the “Percent Effect” value (30.3 µM, […]) is given as -1.451%.

With `CC(C)(N)C(=O)N1CCCC(C(=O)c2ccc(C(C)(C)C)cc2)C1` (stereo unspecified), the “Percent Effect” value (30.3 µM, […]) came out at 89.7%.

Turning to `COCCNc1cc(C2CCCNC2)ccn1.Cl` (stereo unspecified), for the setting “30.3 µM, […]”, the “Percent Effect” value was 9.179%.

For `COc1ccc(C2Nc3ccccc3C3=NCCCN32)cc1OC` (stereo unspecified), for the setting “30 µM, 30.03 µM”, the “Percent Effect” value was -8.154%.

For the molecule `CCCN(CCC)c1ncc(S(=O)(=O)c2cccc(C)c2)c(N)n1`, the “Percent Effect” value (30.3 µM, […]) is 1.054%.

In the case of `O=C(c1cccnc1)N1CCC(Oc2cccc(C(F)(F)F)c2)CC1`, under “30.3 µM, […]”, the “Percent Effect” value worked out at 6.021%.

On to `COCCNCc1cc2c(C)cc(C)cc2n2c(=O)n(C)nc12`, for which the “Percent Effect” value (30.3 µM, […]) is 39.03%.

With `Cc1cnn(CCC(=O)N2CCN(C(=O)C(C)C)[C@@H]3CS(=O)(=O)C[C@@H]32)c1`, the “Percent Effect” value (30 µM, 30.03 µM) was 31%.

On to `OC1(CN2CCC(Oc3cccc(C(F)(F)F)c3)CC2)CCNC1` (stereo unspecified), for which the “Percent Effect” value (30 µM, 30.03 µM) is 92%.

As to `Cc1cc2ncc(CN(C)C)c(C3CCN(C)CC3)n2n1`, for the setting “30.3 µM, […]”, the “Percent Effect” value is recorded as 99.05%.
